From the supplement of paper PMC8975748
Where a name gives a salt, the structure may show the parent alone.

These compounds were tested on Saccharomyces cerevisiae BY4741 SeMeCo community (assay: z-score of subpopulation abundance vs DMSO median, subpopulation auxotrophic for HU; higher = larger share of this subpopulation than in DMSO controls). Settings: 10 µM; 24 h; SM minimal medium; subpopulation (auxotrophy): HU.
Experimental: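 Fluorescent four-plasmid SeMeCo (self-establishing metabolically cooperating S. cerevisiae BY4741 community; plasmids pH-mRuby2, pL-mWasabi, pU-eCFP, pM-TagRFP657) was grown 24 h in minimal SM medium with each Selleck FDA-approved drug at 10 µM in 384-well plates. Cells were fixed and imaged by high-content confocal microscopy. For each auxotrophic subpopulation (and the prototroph), a z-score gives the deviation from the DMSO vehicle-control population median.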
For `CN(C)c1cc(NC(=O)CNC(C)(C)C)c(O)c2c1CC1CC3C(N(C)C)C(=O)C(C(N)=O)=C(O)C3(O)C(=O)C1=C2O` (stereo not given) [Tigecycline], the “z-score of subpopulation abundance” value was 1.34.
`Cc1nccn1CC1CCc2c(c3ccccc3n2C)C1=O` (stereo not given) [Ondansetron HCl] was tested, and the “z-score of subpopulation abundance” value was -0.51.
`CC1CCc2cc(F)cc3c(=O)c(C(=O)O)cn1c23` (stereo not given) [Flumequine] was tested, and the “z-score of subpopulation abundance” value was 0.37.
With `CNS(=O)(=O)CCc1ccc2[nH]cc(C3CCN(C)CC3)c2c1` [Naratriptan HCl] the “z-score of subpopulation abundance” value was 0.27.
For `O=C(c1ccc(OCCN2CCCCC2)cc1)c1c(-c2ccc(O)cc2)sc2cc(O)ccc12` [Raloxifene HCl], the “z-score of subpopulation abundance” value was -1.43.
`CN[C@H](CC(C)C)C(=O)N[C@H]1C(=O)N[C@@H](CC(N)=O)C(=O)N[C@H]2C(=O)N[C@H]3C(=O)N[C@H](C(=O)N[C@H](C(=O)O)c4cc(O)cc(O)c4-c4cc3ccc4O)[C@H](O)c3ccc(c(Cl)c3)Oc3cc2cc(c3O[C@@H]2O[C@H](CO)[C@@H](O)[C@H](O)[C@H]2O[C@H]2C[C@](C)(N)[C@H](O)[C@H](C)O2)Oc2ccc(cc2Cl)[C@H]1O` [Vancomycin] was tested, and the “z-score of subpopulation abundance” value was -0.91.
`CNCCC(Oc1ccc(C(F)(F)F)cc1)c1ccccc1` (stereo not given) [Fluoxetine HCl] was tested, and the “z-score of subpopulation abundance” value was -0.26.
`OC(c1ccccc1)(c1ccccc1)C12CC[N+](CCOCc3ccccc3)(CC1)CC2` [Umeclidinium bromide] was tested, and the “z-score of subpopulation abundance” value was -0.27.
In the case of `CCCCNC(=O)NS(=O)(=O)c1ccc(C)cc1` [Tolbutamide], the “z-score of subpopulation abundance” value is reported as -0.31.
`CCc1cc(C(N)=S)ccn1` [Ethionamide] was tested, and the “z-score of subpopulation abundance” value was 0.19.
`O=C(CCCN1CC=C(n2c(=O)[nH]c3ccccc32)CC1)c1ccc(F)cc1` [Droperidol] was tested, and the “z-score of subpopulation abundance” value was -0.11.
For `COC(=O)Nc1nc2cc(C(=O)c3ccc(F)cc3)ccc2[nH]1` [Flubendazole], the “z-score of subpopulation abundance” value was 0.34.
In the case of `Cc1cc(-n2c(=O)[nH]c(=O)n(C)c2=O)ccc1Oc1ccc(SC(F)(F)F)cc1` [Toltrazuril], the “z-score of subpopulation abundance” value is reported as 0.29.
For `CC(=O)[C@H]1CC[C@H]2[C@@H]3CCC4=CC(=O)CC[C@]4(C)[C@H]3CC[C@]12C` [Progesterone], the “z-score of subpopulation abundance” value was -0.6.
For `CN1CCCN=C1/C=C/c1cccc(O)c1` [Oxantel Pamoate], the “z-score of subpopulation abundance” value was -0.96.
With `CN(C)CCc1c[nH]c2ccc(Cn3cncn3)cc12` [Rizatriptan Benzoate] the “z-score of subpopulation abundance” value was -0.96.
For `CCCCCNC(=N)N/N=C/c1c[nH]c2ccc(OC)cc12` [Tegaserod Maleate], the “z-score of subpopulation abundance” value was 0.48.
For `Cc1cnc(NC(=O)C2=C(O)c3ccccc3S(=O)(=O)N2C)s1` [Meloxicam], the “z-score of subpopulation abundance” value was -0.61.
For `Nc1nc(O)c2ncn(CCC(CO)CO)c2n1` [Penciclovir], the “z-score of subpopulation abundance” value was 0.29.
In the case of `CCN1CC(CCN2CCOCC2)C(c2ccccc2)(c2ccccc2)C1=O` (stereo not given) [Doxapram HCl], the “z-score of subpopulation abundance” value is reported as -0.57.
In the case of `NCc1ccccc1CC(=O)N[C@@H]1C(=O)N2C(C(=O)O)=C(CSc3nnnn3CC(=O)O)CS[C@H]12` [Ceforanide], the “z-score of subpopulation abundance” value is reported as 0.2.
In the case of `CCOC(=O)C1=C(C)NC(C)=C(C(=O)OCC)C1c1ccccc1/C=C/C(=O)OC(C)(C)C` [Lacidipine], the “z-score of subpopulation abundance” value is reported as -2.93.
In the case of `C#C[C@]1(O)CC[C@H]2[C@@H]3CCC4=CC(=O)CC[C@@H]4[C@H]3CC[C@@]21CC` [Levonorgestrel], the “z-score of subpopulation abundance” value is reported as -0.13.
For `CO[C@@H]1[C@@H](O[C@@H]2O[C@H](C)[C@@H](O[C@H]3C[C@@](C)(O)[C@@H](O)[C@H](C)O3)[C@H](N(C)C)[C@H]2O)[C@@H](CC=O)C[C@@H](C)[C@@H](O[C@H]2CC[C@H](N(C)C)[C@@H](C)O2)/C=C/C=C/C[C@@H](C)OC(=O)C[C@H]1OC(C)=O` [Acetylspiramycin (ASPM)], the “z-score of subpopulation abundance” value was -0.58.
In the case of `CCCCc1oc2ccccc2c1C(=O)c1cc(I)c(OCCN(CC)CC)c(I)c1` [Amiodarone HCl], the “z-score of subpopulation abundance” value is reported as 4.02.
In the case of `CCCC(=O)OCOC(=O)C1=C(C)NC(C)=C(C(=O)OC)C1c1cccc(Cl)c1Cl` (stereo not given) [Clevidipine Butyrate], the “z-score of subpopulation abundance” value is reported as -5.62.
In the case of `CC1(C)S[C@@H]2[C@H](NC(=O)C(C(=O)O)c3ccccc3)C(=O)N2[C@H]1C(=O)O` (stereo not given in full) [Carbenicillin disodium], the “z-score of subpopulation abundance” value is reported as -0.53.
In the case of `C[C@H]1c2cccc(O)c2C(O)=C2C(=O)[C@]3(O)C(O)=C(C(N)=O)C(=O)[C@@H](N(C)C)[C@@H]3[C@@H](O)[C@@H]21` [Doxycycline monohydrate], the “z-score of subpopulation abundance” value is reported as -1.42.
With `COc1cccc2c1C(=O)c1c(O)c3c(c(O)c1C2=O)C[C@@](O)(C(=O)CO)C[C@@H]3O[C@H]1C[C@H](N)[C@H](O[C@@H]2CCCCO2)[C@H](C)O1` [Pirarubicin] the “z-score of subpopulation abundance” value was 4.
In the case of `CCCCCCCCc1ccc(CCC(N)(CO)CO)cc1` [Fingolimod], the “z-score of subpopulation abundance” value is reported as -0.71.
In the case of `CCC1(c2ccccc2)C(=O)NCNC1=O` [Primidone], the “z-score of subpopulation abundance” value is reported as 0.35.
With `C#C[C@]1(O)CC[C@H]2[C@@H]3CCc4cc(OC)ccc4[C@H]3CC[C@@]21C` [Mestranol] the “z-score of subpopulation abundance” value was -0.49.
For `Clc1ccc(CCC(Cn2ccnc2)Sc2c(Cl)cccc2Cl)cc1` (stereo not given) [Butoconazole], the “z-score of subpopulation abundance” value was 7.63.
`CCN(CC)CCNC(=O)c1cc(Cl)c(N)cc1OC` [Metoclopramide] was tested, and the “z-score of subpopulation abundance” value was 1.02.
With `CC[C@@]1(O)C(=O)OCc2c1cc1n(c2=O)Cc2cc3c(CN(C)C)c(O)ccc3nc2-1` [Topotecan HCl] the “z-score of subpopulation abundance” value was -2.17.
In the case of `CCOc1cc(NC(C)=O)ccc1C(=O)OC` [Ethopabate], the “z-score of subpopulation abundance” value is reported as -0.22.
In the case of `CC(C)[C@H](N)C(=O)OCC(CO)OCn1cnc2c(=O)[nH]c(N)nc21` (stereo not given in full) [Valganciclovir HCl], the “z-score of subpopulation abundance” value is reported as -0.15.
With `Cc1nc2n(c(=O)c1CCN1CCC(c3noc4cc(F)ccc34)CC1)CCCC2` [Risperidone] the “z-score of subpopulation abundance” value was 0.99.
For `O=C(O)C[C@H](O)C[C@H](O)/C=C/c1c(C2CC2)nc2ccccc2c1-c1ccc(F)cc1` [Pitavastatin Calcium], the “z-score of subpopulation abundance” value was 2.66.
For `CC(C(=O)O)c1ccc(C(=O)c2cccs2)cc1` (stereo not given) [Suprofen], the “z-score of subpopulation abundance” value was -0.02.
